In PubChem BioAssay AID493231 (Broad Institute, 2011):
Measured potencies and affinities stand elsewhere. Calls of active or inactive are those of the source. No rule for the calls is given here.

molecular target: Acyl-homoserine lactone acylase PvdQ (Pseudomonas aeruginosa (strain ATCC 15692 / DSM 22644 / CIP 104116 / JCM 14847 / LMG 12228 / 1C / PRS 101 / PAO1)) (UniProt Q9I194); assay: PvdQ acylase enzyme activity blockers – biochemical, fluorescence, plate reader and imaging, cherry-picks, dose response (AID 493231); conditions: purified PvdQ acylase, fluorogenic substrate; series mostly up to 10 µM;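 also: more negative values mean stronger inhibition of the acylase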
Sequence (Q9I194 whole entry, looked up): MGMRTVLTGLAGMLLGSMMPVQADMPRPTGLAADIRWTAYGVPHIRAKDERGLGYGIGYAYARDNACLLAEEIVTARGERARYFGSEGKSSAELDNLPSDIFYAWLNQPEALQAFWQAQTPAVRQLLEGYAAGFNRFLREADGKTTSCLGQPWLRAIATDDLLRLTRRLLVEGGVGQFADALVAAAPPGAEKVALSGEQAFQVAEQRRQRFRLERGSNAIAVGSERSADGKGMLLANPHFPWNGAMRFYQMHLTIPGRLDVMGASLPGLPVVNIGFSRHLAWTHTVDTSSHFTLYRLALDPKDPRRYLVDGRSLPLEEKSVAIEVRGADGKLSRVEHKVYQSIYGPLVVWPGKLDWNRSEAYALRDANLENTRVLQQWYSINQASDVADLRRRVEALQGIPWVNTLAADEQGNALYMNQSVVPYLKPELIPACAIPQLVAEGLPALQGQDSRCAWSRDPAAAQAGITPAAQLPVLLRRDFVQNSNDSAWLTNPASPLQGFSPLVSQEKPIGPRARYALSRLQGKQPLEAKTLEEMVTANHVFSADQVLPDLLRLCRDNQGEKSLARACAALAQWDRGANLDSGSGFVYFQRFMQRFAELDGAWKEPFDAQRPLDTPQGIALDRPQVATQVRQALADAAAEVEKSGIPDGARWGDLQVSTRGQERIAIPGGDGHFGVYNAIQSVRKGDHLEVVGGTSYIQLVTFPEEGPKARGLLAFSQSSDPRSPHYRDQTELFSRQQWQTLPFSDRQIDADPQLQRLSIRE

outcome, inactive:
Cc1ccc2nc(-c3ccc(O)cc3)oc2c1
Cc1ccc(-c2nc3ccsc3c(=O)o2)cc1
COc1ccc(NC(=O)C2CCCN(C(=O)NC3CCCCC3)C2)cc1OC (centres undefined)
COc1cc2nc(CN3CCN(S(=O)(=O)c4c(F)cccc4F)CC3)[nH]c(=O)c2cc1OC
Cc1cc(NC(=O)Nc2ccc(F)c(Cl)c2)no1
CSCCC(NC(=O)c1ccc([N+](=O)[O-])cc1Cl)C(=O)OCC(=O)N(C)C (centres undefined)
CN(C)CCCN(Cc1cc2cc3c(cc2[nH]c1=O)OCO3)C(=S)Nc1cccc(Cl)c1
CCOc1ccccc1NC(=S)N1CCC(NC(=O)NC23CC4CC(CC(C4)C2)C3)CC1
COC(=O)c1cc(S(=O)(=O)Nc2cccc(S(N)(=O)=O)c2)oc1C
COc1ccc(Nc2nnc(-c3ccc(C)cc3)c3ccccc23)cc1C(=O)N1CCCCC1
Cc1cc(C)cc(N2C(=O)CC(Sc3ccccc3C(=O)O)C2=O)c1 (centres undefined)
CCN(c1ccc(NC(=O)CCNC(=O)c2ccco2)cc1)C(C)C
N#C/C(C(=S)Nc1ccccc1)=C1/NN=C(N2CCOCC2)N1c1ccccc1
O=C1C=C(c2ccccc2)OC(c2ccccc2)O1 (centres undefined)
CCn1c(Cc2ccccc2)nnc1SCC(=O)Nc1ccccc1
CCCCNc1c(C(=O)OCC)c(=O)[nH]c2ccccc12
CCOC(=O)c1[nH]c2c(c1C)C(=O)CC(c1ccco1)C2 (centres undefined)
CS(=O)(=O)c1ccc(Cl)c(NC(=O)COC(=O)c2ccc(F)cc2Cl)c1
NC(=O)COC(=O)c1ccc(-c2ccccc2)cc1
